The text below walks through data of PubChem BioAssay (NCATS).

Results filed as inconclusive are left out. Unmarked numbers belong to inactive results. Calls of active or inactive are those of the source. Calls come from the whole dose curve; as a rule, active = well fitted curve in the direction sought with a large enough effect; inconclusive = small, poorly fitted or top-dose-only effect, or another doubt; inactive = no such curve, though single readings can be large; an effect the other way counts as inactive or inconclusive.
Potency is the fitted concentration of half-maximal effect.

The nature of the first test: qHTS of pediatric cancer cell lines to identify multiple opportunities for drug repurposing: Confirmatory screen for DAOY cells (AID 1347114). For activity change, negative = cytotoxic: % is set by controls: 0 for no effect and ±100 for the full control effect. Note: nearly all actives have a fitted effect of over 65% in size. The following applies: DAOY medulloblastoma cells viability, cytotoxicity qHTS; series mostly up to 45.9 µM; activity change, negative = cytotoxic: at the top concentration. A digest of the protocol: (§1)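 Viability measured as metabolically active cells via CellTiter-Glo luminescence following 48 hours of compound exposure, 11-point dilutions in confirmatory testing. 500-1,000 cells/well plated 5 hours before dosing; controls were DMSO and 2.3 µM bortezomib.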
On to `CCOC(=O)[C@H](CCc1ccccc1)N[C@@H](C)C(=O)N1CCCC1C(=O)O` (some centres undefined), for which the “activity change, negative = cytotoxic” value is -20.4%.
As to `Nc1ncnc2c1ncn2[C@@H]1O[C@H](CO)[C@@H](O)[C@@H]1O`, the “activity change, negative = cytotoxic” value is 16.7%.
As for `CCC[C@H](Nc1nc(-c2ccc(NC(=O)NCC)c(OC)c2)ncc1C)c1cccnc1`, the Potency was 0.0827 µM (active).
In the case of `CC(C)CN(C[C@@H](O)[C@H](Cc1ccccc1)NC(=O)O[C@H]1CO[C@H]2OCC[C@H]21)S(=O)(=O)c1ccc(N)cc1`, the “activity change, negative = cytotoxic” value was -16.4%.
Take `CN(C)CCN(C)C(=O)c1ccc(NC(=O)Nc2ccc(-c3nc(N4CCOCC4)c4ccn(CC(F)(F)F)c4n3)cc2)cc1`: the Potency is 20.8 µM (active).
For the compound `CN(C(Cc1ccc(OS(=O)(=O)c2cccc3cnccc23)cc1)C(=O)N1CCN(c2ccccc2)CC1)S(=O)(=O)c1cccc2cnccc12` (centres undefined), the “activity change, negative = cytotoxic” value is -4.76%.
`CC(C)n1c(C=C[C@H](O)C[C@H](O)CC(=O)O)c(-c2ccc(F)cc2)c2ccccc21`: the Potency was 3.69 µM (active).
`Cc1csc(-c2nnc(Nc3ccc(Oc4ncccc4-c4ccnc(N)n4)cc3)c3ccccc23)c1`: the Potency was 23.3 µM (active).
Consider `CO[C@H]1/C=C\O[C@@]2(C)Oc3c(C)c(O)c4c(O)c(c5c(nc6cc(C)ccn65)c4c3C2=O)NC(=O)C(C)=CC=C[C@H](C)[C@H](O)[C@@H](C)[C@@H](O)[C@@H](C)[C@H](OC(C)=O)[C@H]1C`, for which the “activity change, negative = cytotoxic” value was -3.87%.
Same read-out and setting: with `Nc1ccn([C@@H]2O[C@H](CO)[C@@H](O)[C@H]2O)c(=O)n1` the figure was -18%; with `C[C@@H]1C[C@H]2[C@@H]3CCC4=CC(=O)C=C[C@]4(C)[C@@]3(F)[C@@H](O)C[C@]2(C)[C@@]1(O)C(=O)CO`, -0.127%.
Consider `CSc1cccc(Nc2ncc3cc(-c4c(Cl)cccc4Cl)c(=O)n(C)c3n2)c1`, for which the Potency was 1.17 µM (active).
With `C[C@@]1(c2cc(-c3cncnc3)c(F)cc2F)CCSC(N)=N1`, the “activity change, negative = cytotoxic” value was -16.9%.
Same read-out and setting: in the case of `CC(=O)N1CCN(c2ccc(OCc3nn(C)c(C)c3-c3cccc4c(CCCOc5cc(C)c(Cl)c(C)c5)c(C(=O)O)n(Cc5cccnc5)c34)cc2)CC1` it was -13.2%.
For `CC[C@H](NC(=O)[C@H](C)NC)C(=O)N1C[C@@H](O)C[C@H]1Cc1c(-c2[nH]c3cc(F)ccc3c2C[C@H]2C[C@H](O)CN2C(=O)[C@H](CC)NC(=O)[C@H](C)NC)[nH]c2cc(F)ccc12`, the Potency was 5.22 µM (active).
Still for that read-out and setting: with `CC1(COc2ccc3c(c2)ncn3-c2ccc3cccc(N4CCC(N)CC4)c3n2)COC1` the figure was 20.8 µM (active); with `Nc1ccc(-c2ccc3ncc4ccc(=O)n(-c5cccc(C(F)(F)F)c5)c4c3c2)cn1`, 3.69 µM (active).

Another test can be described thus: qHTS of pediatric cancer cell lines to identify multiple opportunities for drug repurposing: Confirmatory screen for SJ-GBM2 cells (AID 1347116).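 For activity change, negative = cytotoxic: plate controls were DMSO for no effect and bortezomib for full effect.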 Note: nearly all actives have a fitted effect of over 60% in size. The following applies: SJ-GBM2 glioblastoma cells, viability; series mostly up to 45.9 µM; activity change, negative = cytotoxic: at the top concentration. A digest of the protocol:
as §1
With `COc1cc([C@@H]2c3cc4c(cc3[C@@H](O[C@@H]3O[C@@H]5CO[C@@H](C)O[C@@H]5[C@H](O)[C@@H]3O)[C@H]3COC(=O)[C@H]23)OCO4)cc(OC)c1O`, the Potency is 9.27 µM (active).
Still for that read-out and setting: with `CC(C)n1c(C=C[C@H](O)C[C@H](O)CC(=O)O)c(-c2ccc(F)cc2)c2ccccc21` the figure was 13.1 µM (active).
As for `CO[C@H]1/C=C\O[C@@]2(C)Oc3c(C)c(O)c4c(O)c(c5c(nc6cc(C)ccn65)c4c3C2=O)NC(=O)C(C)=CC=C[C@H](C)[C@H](O)[C@@H](C)[C@@H](O)[C@@H](C)[C@H](OC(C)=O)[C@H]1C`, the “activity change, negative = cytotoxic” value is 1.83%.
For `CCNC(=O)c1noc(-c2cc(C(C)C)c(O)cc2O)c1-c1ccc(CN2CCOCC2)cc1`, the Potency was 0.208 µM (active).
The same measure, in the same setting: in the case of `Nc1ccc(-c2ccc3ncc4ccc(=O)n(-c5cccc(C(F)(F)F)c5)c4c3c2)cn1` it was 0.233 µM (active).

The next test is described as follows: qHTS of pediatric cancer cell lines to identify multiple opportunities for drug repurposing: Confirmatory screen for BT-37 cells (AID 1347117).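 For activity change, negative = cytotoxic: plate controls were DMSO for no effect and bortezomib for full effect.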 Note: nearly all actives have a fitted effect of over 55% in size. The following applies: BT-37 pediatric cancer cells, viability; series mostly up to 45.9 µM; activity change, negative = cytotoxic: at the top concentration. In short, it runs like this: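 Cells (500-1,000/well) in growth media were settled 5 h at 37 degrees C, then given compounds for 48 h. Viability was read as CellTiter-Glo luminescence. Primary runs used MIPE at 11 points (0.78 nM-46 µM) and NPC at 8 points (0.59 nM-46 µM); follow-ups used 11 points.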
Regarding `C[C@@]1(C(=O)Nc2ccc(F)nc2)CCCN1c1nc(Nc2cc(C3CC3)[nH]n2)c2cccn2n1`, the Potency was 2.93 µM (active).
The same measure, in the same setting: in the case of `COC(=O)Nc1ccc(-c2nc(N3CCOCC3)c3cnn(C4CCN(C(=O)OC)CC4)c3n2)cc1` it was 3.69 µM (active).
Regarding `C[C@H](c1ccc(F)cc1CCCC(=O)O)N(c1cc(F)ccc1F)S(=O)(=O)c1ccc(Cl)cc1`, the “activity change, negative = cytotoxic” value is -21.8%.
For the compound `Nc1ncnc2c1ncn2[C@@H]1O[C@H](CO)[C@@H](O)[C@@H]1O`, the Potency is 14.7 µM (active).
The same measure, in the same setting: in the case of `COc1cc([C@@H]2c3cc4c(cc3[C@@H](O[C@@H]3O[C@@H]5CO[C@@H](C)O[C@@H]5[C@H](O)[C@@H]3O)[C@H]3COC(=O)[C@H]23)OCO4)cc(OC)c1O` it was 0.737 µM (active); in that of `CON(C)C(=O)N1N=C(c2cc(F)ccc2F)S[C@]1(CCCN)c1ccccc1`, 0.0074 µM (active).
Still for that read-out and setting: with `CCC[C@H](Nc1nc(-c2ccc(NC(=O)NCC)c(OC)c2)ncc1C)c1cccnc1` the figure was 0.329 µM (active); with `CCC(c1ccc(O)cc1)C(CC)c1ccc(O)cc1` (centres undefined), 10.4 µM (active); with `CNC(=O)[C@H](CC1=CN=C2C=CCC=C12)NC(=O)[C@@H](CC(=O)NO)CC(C)C`, 0.827 µM (active).
On the same count and under the same terms, in the case of `CC(C)n1c(C=C[C@H](O)C[C@H](O)CC(=O)O)c(-c2ccc(F)cc2)c2ccccc21` it was 14.7 µM (active).
On to `CO[C@H]1/C=C\O[C@@]2(C)Oc3c(C)c(O)c4c(O)c(c5c(nc6cc(C)ccn65)c4c3C2=O)NC(=O)C(C)=CC=C[C@H](C)[C@H](O)[C@@H](C)[C@@H](O)[C@@H](C)[C@H](OC(C)=O)[C@H]1C`, for which the “activity change, negative = cytotoxic” value is -19.5%.
With `Nc1ccn([C@@H]2O[C@H](CO)[C@@H](O)[C@H]2O)c(=O)n1`, the Potency was 0.329 µM (active).
In the case of `C[C@@H]1C[C@H]2[C@@H]3CCC4=CC(=O)C=C[C@]4(C)[C@@]3(F)[C@@H](O)C[C@]2(C)[C@@]1(O)C(=O)CO`, the “activity change, negative = cytotoxic” value is -24.3%.
As to `CSc1cccc(Nc2ncc3cc(-c4c(Cl)cccc4Cl)c(=O)n(C)c3n2)c1`, the Potency is 4.14 µM (active).
Same read-out and setting: with `C[C@@]1(c2cc(-c3cncnc3)c(F)cc2F)CCSC(N)=N1` the figure was 11.7 µM (active); with `CCNC(=O)c1noc(-c2cc(C(C)C)c(O)cc2O)c1-c1ccc(CN2CCOCC2)cc1`, 0.0827 µM (active); with `Nc1ccc(-c2ccc3ncc4ccc(=O)n(-c5cccc(C(F)(F)F)c5)c4c3c2)cn1`, 0.117 µM (active).
